# Values joined by “and” are separate entries in the source; they are usually repeats but may differ in a detail not shown here. Equal entries are not always repeated. Active and inactive are the calls of the source. Cut-off read from the data, not from the text of the source, unless noted: active = inhibition above about 80%; inactive = the rest.
# Experiments:
# [1] = compounds altering circadian rhythm period length – cell-based, LOPAC library, luminescence reporter (AID 2774; call rule not given here;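 note: values are relative to mean of DMSO wells on each plate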); details: circadian reporter cells, at 7 µM, actives lie on both sides
# [2] = growth inhibition, single agent or in combination, cell-based, chromothripsis tumors, cisplatin or BGB combos (AID 1671449); details: LFS_MB_P medulloblastoma cells;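 note: cells exposed for 96 hours; 0% = vehicle DMSO and 100% = killing by high DMSO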
# [3] = growth inhibition, single agent and combos, cell-based, chromothripsis tumors, cisplatin or BGB combos (AID 1671450); details: HDN33 neuroblastoma cells, stronger effect = higher value;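 note: cells exposed to compound for four days; 0% = vehicle DMSO and 100% = cell killing by high DMSO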
# [4] = growth inhibition, single agents and combos, ICB984, cell-based, cisplatin or BGB combos, synergistic combos for chromothripsis tumors (AID 1671451; call rule not given here;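 note: cells exposed for 96 hours before readout; 0% = vehicle DMSO and 100% = killing by high DMSO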); details: ICB984 medulloblastoma cells, drug combinations, stronger effect = higher value
# [5] = growth inhibition, single agents and combos, LFS_MB_1R, cell-based, cisplatin or BGB combos, synergistic combos for chromothripsis tumors (AID 1671452); details: LFS_MB_1R medulloblastoma cells, stronger effect = higher value;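 note: cells exposed for 96 hours before readout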
# [6] = growth inhibition, single agents and combos, HTB85, cell-based, BGB or cisplatin IC20 combos, synergistic combos for chromothripsis tumors (AID 1671453); details: HTB85 osteosarcoma cells, drug combinations, stronger effect = higher value;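 note: cells exposed for 96 hours before readout; 0% = vehicle DMSO and 100% = high DMSO killing control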
# [7] = growth inhibition, single agents and combos, CRL2098, cell-based, BGB or cisplatin IC20 combos, synergistic combos for chromothripsis tumors (AID 1671454); details: CRL2098 osteosarcoma cells, drug combinations, stronger effect = higher value;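 note: cells exposed for 96 h before readout; 0% = vehicle DMSO and 100% = killing by high DMSO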
# [8] = growth inhibition, single agents and combos, HD-MB03, cell-based, BGB or cisplatin IC20 combos, synergistic combos for chromothripsis tumors (AID 1671455; in the data active = inhibition above about 83%;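 note: 0% = vehicle DMSO and 100% = high DMSO as cytotoxic control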); details: HD-MB03 medulloblastoma cells, stronger effect = higher value
# [9] = growth inhibition, single agents and combos, UWB1.289, cell-based, BGB or cisplatin combos, synergistic combos for chromothripsis tumors (AID 1671456); details: UWB1.289 ovarian carcinoma cells, stronger effect = higher value;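 note: cells exposed to compound for four days; 0% = vehicle DMSO and 100% = killing by high DMSO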
# [10] = growth inhibition, single agents and combos, LFS_MB_2R, cell-based, cisplatin combos, synergistic combos for chromothripsis tumors (AID 1671457); details: LFS_MB_2R medulloblastoma cells, stronger effect = higher value;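 note: cells exposed to compound for four days before readout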
# [11] = growth inhibition, MDA-MB-436, cell-based, BGB or cisplatin combos, synergistic combos for chromothripsis tumors (AID 1671458; call rule not given here;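 note: cells exposed for 96 hours; 0% = vehicle DMSO and 100% = killing by high DMSO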); details: MDA-MB-436 breast carcinoma growth inhibition, drug combinations, stronger effect = higher value
# [12] = UWB1.289_BRCA1 ovarian cancer growth, cell-based, BGB or cisplatin combinations (AID 1671459); details: UWB1.289 BRCA1 ovarian carcinoma, drug combinations, stronger effect = higher value
# [13] = drug combination toxicity in non-malignant astrocytes – cell-based, BGB or cisplatin IC20 combos, cytotoxicity control for chromothriptic childhood tumor combination screen (AID 1671460); details: Human astrocytes, viability inhibition, drug combinations, at 0.5 µM, stronger effect = higher value;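 note: cells exposed to compounds for 96 hours before viability readout; 0% = vehicle and 100% = killing control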
# [14] = BT084 cell growth, single and combined drugs, ICGC_MB145, cisplatin and BGB IC40 combos (AID 1671461); details: BT084 medulloblastoma cells, drug combinations, stronger effect = higher value;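 note: cells exposed to drugs for 96 hours; 0% = vehicle DMSO and 100% = high DMSO full killing control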
# [15] = RCMB18 cell growth, single agent and combined, cisplatin and BGB IC40 combos (AID 1671462); details: RCMB18 medulloblastoma cells, stronger effect = higher value;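 note: cells exposed to compound for four days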
# [16] = CRL1545 cell growth, single agent and combined, cisplatin and BGB IC20 combos (AID 1671464); details: CRL1545 osteosarcoma cells, stronger effect = higher value;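 note: cells exposed to compound for 96 hours before readout; 0% = vehicle DMSO and 100% = high DMSO killing control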
# [17] = measured here: combination with BGB IC40, at 0.05 µM
# [18] = measured here: with BGB IC20 combination, at 0.5 µM
# [19] = measured here: with cisplatin IC20 combination, at 0.5 µM
# [20] = measured here: combination with cisplatin, at 0.5 µM
# [21] = measured here: combination with cisplatin, at 5 µM
compound,measurement,setting,value
CN1CCC23CCCC[C@H]2C1Cc1ccc(O)cc13 (stereo partly specified),period change,[1],-0.06 h (inactive)
CC(C)[C@@]1(NC(=O)[C@@H]2C=C3c4cccc5[nH]cc(c45)C[C@H]3N(C)C2)O[C@@]2(O)[C@@H]3CCCN3C(=O)[C@H](Cc3ccccc3)N2C1=O,period change,[1],0.465 h (inactive)
CCN(CC)C(=O)N[C@@H]1C=C2c3cccc4[nH]cc(c34)C[C@H]2N(C)C1,period change,[1],0.415 h (inactive)
Cc1c(N)nc(C(CC(N)=O)NCC(N)C(N)=O)nc1C(=O)NC(C(=O)NC(C)C(O)C(C)C(=O)NC(C(=O)NCCc1nc(-c2nc(C(=O)NCCC[S+](C)C)cs2)cs1)C(C)O)C(O[C@@H]1O[C@@H](CO)[C@@H](O)[C@H](O)[C@@H]1O[C@H]1O[C@H](CO)[C@@H](O)[C@H](OC(N)=O)[C@@H]1O)c1cnc[nH]1 (stereo partly specified),inhibition,"[2]; at 0.5 µM, stronger effect = higher value",-26.9% (inactive) and -11.5% (inactive)
same,inhibition,"[2]; measured here: combination with BGB IC20, at 0.005 µM",28.9% and -33.7%
same,inhibition,"[2]; measured here: combination with BGB IC40, at 0.005 µM",-4.08% and -32.1%
same,inhibition,[2]; [17],1.25% and -43.8%
same,inhibition,"[2]; measured here: combination with cisplatin, at 0.5 µM, stronger effect = higher value",-37.7% and -28%
same,inhibition,"[2]; measured here: combination with cisplatin, at 5 µM, stronger effect = higher value",-0.936% and -58.3%
same,inhibition,"[3]; BGB combo, at 5 µM",94.9% and 96.7%
same,inhibition,[3]; at 0.5 µM,56.2% (inactive) and 63.6% (inactive)
same,inhibition,"[3]; cisplatin combo, at 5 µM",90% and 97.3%
same,inhibition,[3]; [18],57.4% and 65.6%
same,inhibition,[3]; [19],46.8% and 53.3%
same,inhibition,"[3]; single agent, at 5 µM",95% and 97.6%
same,inhibition,"[4]; BGB IC20 combo, at 0.005 µM",15.2% and 12.8%
same,inhibition,"[4]; BGB IC40 combo, at 0.005 µM",-5.04% and -17.2%
same,inhibition,"[4]; BGB IC40 combo, at 0.05 µM",2.59% and -11.2%
same,inhibition,[4]; at 0.5 µM,-18.3% (inactive) and -34.3% (inactive)
same,inhibition,"[4]; cisplatin combo, at 0.05 µM",-0.135% and -15.2%
same,inhibition,"[4]; cisplatin combo, at 0.5 µM",-22.6% and -41.3%
same,inhibition,"[4]; cisplatin combo, at 5 µM",-35.8% and -29.6%
same,inhibition,"[4]; measured here: 5 uM single agent, at 5 µM",-30.1% and -12.5%
same,inhibition,[5]; at 0.5 µM,-1.28% (inactive) and 4.59% (inactive)
same,inhibition,[5]; [17],-22.4% and 5.32%
same,inhibition,[5]; [20],19.1% and 22.6%
same,inhibition,[5]; [21],2.08% and 20.3%
same,inhibition,[6]; at 0.5 µM,23% (inactive) and 30.3% (inactive)
same,inhibition,"[6]; measured here: with BGB IC20, at 0.5 µM",21.6% and 26.9%
same,inhibition,"[6]; measured here: with BGB IC20, at 5 µM",61.8% and 92.6%
same,inhibition,"[6]; measured here: with cisplatin IC20, at 0.5 µM",14.2% and 23.1%
same,inhibition,"[6]; measured here: with cisplatin IC20, at 5 µM",54.6% and 74.3%
same,inhibition,"[6]; single agent, at 5 µM",73.7% and 82.2%
same,inhibition,[7]; at 0.5 µM,33.9% (inactive) and 38.3% (inactive)
same,inhibition,"[7]; measured here: combination with BGB at IC20, at 0.5 µM",21% and 37.5%
same,inhibition,"[7]; measured here: combination with cisplatin at IC20, at 0.5 µM",31% and 27.7%
same,inhibition,[8]; at 0.5 µM,48.5% (inactive) and 64.8% (inactive)
same,inhibition,"[8]; measured here: combo with BGB at IC20, at 0.5 µM",54.2% and 75.3%
same,inhibition,"[8]; measured here: combo with cisplatin at IC20, at 0.5 µM",40% and 68.2%
same,inhibition,[9]; at 0.5 µM,22.8% (inactive) and 41.7% (inactive)
same,inhibition,"[9]; measured here: inhibition with BGB combination, at 0.05 µM",12.4% and -1.23%
same,inhibition,"[9]; measured here: inhibition with cisplatin combination, at 0.05 µM",12.6% and 30.8%
same,inhibition,[10]; at 0.5 µM,-1.61% (inactive) and -19.6% (inactive)
same,inhibition,[10]; [20],1.34% and -24.5%
same,inhibition,[10]; [21],-27.5% and -11.4%
same,inhibition,[11]; at 0.5 µM,15.9% (inactive) and 17.6% (inactive)
same,inhibition,"[11]; measured here: BGB combination, at 0.5 µM",8.64% and 0.685%
same,inhibition,"[11]; measured here: BGB combination, at 5 µM",29.8% and 10.1%
same,inhibition,"[11]; measured here: cisplatin combination, at 0.5 µM",17.1% and 11.9%
same,inhibition,"[11]; measured here: cisplatin combination, at 5 µM",42.7% and 28.7%
same,inhibition,"[12]; BGB combination, concentration series, at 5 µM",33.2% and 41.4%
same,inhibition,[12]; at 0.5 µM,17% (inactive) and 31.1% (inactive)
same,inhibition,"[12]; cisplatin combination, concentration series, at 5 µM",31.9% and 22.9%
same,inhibition,[13],35.7% (inactive) and 41.9% (inactive)
same,inhibition,[13]; measured here: combo with BGB IC20,41.1% and 49.2%
same,inhibition,[13]; measured here: combo with cisplatin IC20,9.83% and 15.3%
same,inhibition,[14]; at 0.5 µM,-4.03% (inactive) and -7.21% (inactive)
same,inhibition,"[14]; cisplatin combination, at 0.5 µM",-3.29% and -12.5%
same,inhibition,"[14]; cisplatin combination, at 5 µM",4.08% and 10.3%
same,inhibition,"[14]; measured here: BGB IC40 combination 0.05 uM, at 0.05 µM",-1.66% and -25.1%
same,inhibition,"[14]; single agent, at 5 µM",-12.7% and -10.7%
same,inhibition,[15]; at 0.5 µM,32.3% (inactive) and -22.9% (inactive)
same,inhibition,"[15]; cisplatin combo, at 5 µM",15.5% and 7.73%
same,inhibition,"[15]; measured here: BGB IC40 combination, at 0.05 µM",-15.7% and -30.1%
same,inhibition,[15]; [20],27.9% and 2.02%
same,inhibition,"[15]; single agent, at 5 µM",-20% and -46.7%
same,inhibition,[16]; at 0.5 µM,32% (inactive) and 45.1% (inactive)
same,inhibition,[16]; [18],25.4% and 41.5%
same,inhibition,[16]; [19],33.8% and 46%
same,inhibition,"[16]; single agent, at 0.05 µM",23% and 12.8%
same,inhibition,"[16]; single agent, at 5 µM",88.5% and 95.5%

# From PubChem BioAssay
